Compounds with a hit are over-represented: about 12% of the library has one in this group of screens.
BAZ2B block – BAZ2B (human) inhibition; 360,000 compounds, 4.4% hits; AlphaScreen BAZ2B-H3K14Ac peptide displacement; Potency, µM (doses to about 114 µM), hits mostly inhibitors; Q9UIF8; further: nearly all actives have a fitted effect of over 60% in size
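AlphaScreen luminescence quantifies BAZ2B engagement of H3K14Ac peptide; the protein and biotinylated peptide are both at 50 nM final, buffer PBS pH 7.4 with 0.01% Tween-20, all steps at room temperature.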
Sfp PPTase inh – inhibitors of Bacillus subtilis Sfp phosphopantetheinyl transferase; Q9F4F7; Biochemical Sfp PPTase activity, qHTS; Potency, µM, most hits filed as inhibitors; 310,000 compounds, 3.5% hits;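 further: the enzyme is Sfp with the accession as filed and its product quenches rhodamine fluorescence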
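Compounds were incubated with enzyme (final 15 nM) for 15 min at room temperature before substrate addition started the reaction. Fluorescence at 525 nm excitation, 598 nm emission was recorded immediately and after 30 minutes.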
HP1b binding inh – blocks HP1-beta chromodomain binding to methylated histone tails; P83916; 390,000 compounds, 0.56% hits; AlphaScreen HP1-beta / biotin-H3K9me3 peptide binding; Potency, µM (series often up to 114 µM), hits mostly inhibitors; further: nearly all actives have a fitted effect of over 70% in size
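Compound inhibition of the preformed complex between 50 nM HP1-beta and 50 nM biotinylated H3K9me3 peptide was read by AlphaScreen. Buffer was PBS pH 7.4 with 0.01% Tween-20. Incubations ran 30 min at room temperature, with 10 ug/mL donor/acceptor beads.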
PLK1 PBD inh – PLK1 (human) polo-box domain binding inhibition | Plk1 PBD binding of FITC phosphopeptide, fluorescence polarization | Potency, µM, most hits filed as inhibitors | 360,000 compounds, 2.8% hits; further: series mostly up to about 57 µM; nearly all actives have a fitted effect of over 65% in size
G9a block – blocks human histone lysine methyltransferase G9a; Q96KQ7; G9a H3K9 monomethylation, AlphaScreen, 2 h; Potency, µM (top dose mostly 102 µM), actives largely listed as inhibitors; 350,000 compounds, 8.8% hits; AID 504332; further: nearly all actives have a fitted effect of over 75% in size
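Step 1: enzyme (final 20 nM) with compound, 15 min RT. Step 2: substrate peptide 500 nM and SAM 20 uM, 2 h RT. Step 3: anti-H3K9me1 antibody and AlphaScreen beads, 10 min, then plate read.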
JMJD2A Tudor inh – inhibitors of human JMJD2A Tudor domain. O75164. AlphaScreen JMJD2A-Tudor / H3K4me3 peptide binding. Potency, µM (series often up to 114 µM), most hits filed as inhibitors. 390,000 compounds, 4.4% hits; further: nearly all actives have a fitted effect of over 50% in size
Target sequence (O75164 whole entry, looked up, the tested form may be a part): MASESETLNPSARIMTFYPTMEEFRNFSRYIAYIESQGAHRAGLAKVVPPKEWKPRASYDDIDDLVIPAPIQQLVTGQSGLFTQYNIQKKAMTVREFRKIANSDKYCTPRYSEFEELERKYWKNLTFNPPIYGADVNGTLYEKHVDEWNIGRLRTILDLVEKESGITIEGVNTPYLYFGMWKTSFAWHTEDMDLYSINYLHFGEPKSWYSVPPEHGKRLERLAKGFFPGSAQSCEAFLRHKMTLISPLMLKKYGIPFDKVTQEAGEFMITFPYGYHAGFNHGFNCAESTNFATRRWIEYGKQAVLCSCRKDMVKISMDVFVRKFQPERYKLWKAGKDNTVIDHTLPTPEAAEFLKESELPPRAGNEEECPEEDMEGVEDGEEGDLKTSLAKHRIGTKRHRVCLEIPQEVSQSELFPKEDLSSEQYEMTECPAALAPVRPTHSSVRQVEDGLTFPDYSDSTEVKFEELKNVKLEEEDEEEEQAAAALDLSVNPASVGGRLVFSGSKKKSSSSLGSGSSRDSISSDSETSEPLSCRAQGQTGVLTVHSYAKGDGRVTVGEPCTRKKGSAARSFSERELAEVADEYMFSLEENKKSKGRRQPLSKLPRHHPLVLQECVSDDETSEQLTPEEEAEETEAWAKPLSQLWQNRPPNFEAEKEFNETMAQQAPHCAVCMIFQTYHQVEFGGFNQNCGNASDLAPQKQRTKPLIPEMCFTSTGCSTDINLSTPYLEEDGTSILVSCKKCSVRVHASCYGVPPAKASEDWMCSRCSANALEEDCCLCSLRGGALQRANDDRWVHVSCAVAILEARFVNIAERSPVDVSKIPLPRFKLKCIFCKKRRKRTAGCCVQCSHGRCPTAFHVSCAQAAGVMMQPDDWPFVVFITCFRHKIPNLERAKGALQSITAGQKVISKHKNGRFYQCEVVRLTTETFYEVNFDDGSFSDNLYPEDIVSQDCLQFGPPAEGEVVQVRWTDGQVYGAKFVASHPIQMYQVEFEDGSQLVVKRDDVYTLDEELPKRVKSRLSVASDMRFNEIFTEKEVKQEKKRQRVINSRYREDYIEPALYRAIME
Large screens that a line does not name were inactive; ! = not active in a repeat. The call rests on the fitted dose curve; in most records, active means well fitted curve in the direction sought with a large enough effect; inconclusive means small, poorly fitted or top-dose-only effect, or another doubt; inactive means no such curve, though single readings can be large; an effect the other way counts as inactive or inconclusive.

COc1ccc(C(C)=O)cc1CSc1nnc(Nc2ccccc2C)s1	none
COc1cccc2cc(C(=O)C3=C(O)C(=O)N(CCCN(C)C)C3c3ccncc3)oc12 (stereo not given)	G9a block inconclusive (no result: HP1b binding inh, PLK1 PBD inh, JMJD2A Tudor inh)
COCCN(C(=S)Nc1ccc(OC)cc1)C1CCN(C(C)C)CC1	none
Cc1ccc(C(C)C)c(OCCOCCN2CCNCC2)c1	none (no result: BAZ2B block, Sfp PPTase inh, G9a block)
O=C(O)c1ccc(N=Nc2c(O)[nH]c3ccc(Br)cc23)cc1	BAZ2B block 79.4µM, Sfp PPTase inh 10µM, PLK1 PBD inh inconclusive, JMJD2A Tudor inh inconclusive
COc1ccc2c(c1)c1c(c(=O)n(Cc3ccccc3)c(=O)n1CC(=O)Nc1c(C)cccc1C)n2C	G9a block inconclusive (no result: Sfp PPTase inh, PLK1 PBD inh)
O=c1n(Cc2ccccc2)nc2n1-c1cc(Cl)ccc1OC2	none (no result: Sfp PPTase inh, PLK1 PBD inh)
COc1ccc(Cn2nnnc2C(c2ccc(N(C)C)cc2)N2CCC(C)CC2)cc1 (stereo not given)	BAZ2B block 28µM, JMJD2A Tudor inh 45µM
COc1cccc(C2C(C(=O)c3cc4ccccc4o3)=C(O)C(=O)N2CCN(C)C)c1OC (stereo not given)	none (no result: BAZ2B block, Sfp PPTase inh, G9a block)
CC(=O)NC(CC(=O)N1CCCC1)c1ccccc1 (stereo not given)	none (no result: BAZ2B block, Sfp PPTase inh, G9a block)
O=C(CCNC(=O)N1CC(=O)Nc2ccccc21)NCc1ccccc1Cl	none (no result: BAZ2B block, Sfp PPTase inh, HP1b binding inh, G9a block, JMJD2A Tudor inh)
COc1ccc(N2CC(C(=O)Nc3nnc(SCC(=O)NCC4CCCO4)s3)CC2=O)cc1 (stereo not given)	PLK1 PBD inh 30µM, JMJD2A Tudor inh 35µM (no result: BAZ2B block, Sfp PPTase inh, G9a block)
Cc1ccc(C)c(-n2c(CCC(=O)O)ccc2-c2ccc(Cl)cc2)c1	BAZ2B block 40µM, G9a block 13µM, JMJD2A Tudor inh inconclusive (no result: Sfp PPTase inh, PLK1 PBD inh)
CCOC(=O)c1c(-c2ccccc2)oc2ccc(NS(=O)(=O)c3ccc(C)cc3C)cc12	none (no result: Sfp PPTase inh, PLK1 PBD inh)
CN(C)S(=O)(=O)c1ccc(C(=O)OCC(=O)NCc2ccco2)cc1	BAZ2B block 50.1µM, G9a block 50.1µM
CC(=O)c1ccc(OCC(O)CN2CCN(c3ccccn3)CC2)cc1 (stereo not given)	G9a block 56µM, JMJD2A Tudor inh inconclusive
Cc1ccc(N(C)S(=O)(=O)c2ccc(-c3coc(C)n3)cc2)cc1	BAZ2B block inconclusive (no result: Sfp PPTase inh, PLK1 PBD inh)
CC(C)(C)c1cn(-c2ccccc2)c(=S)[nH]1	BAZ2B block inconclusive, G9a block 7.94µM, JMJD2A Tudor inh 22.4µM
O=C1CCCCCN1Sc1ccccc1	Sfp PPTase inh 25µM, PLK1 PBD inh 1.1µM, G9a block 10µM
Cc1ccccc1NC(=S)NC(NC(=O)COc1ccccc1)C(Cl)(Cl)Cl (stereo not given)	none
O=C1/C(=C/c2ccc(O)cc2)CCc2ccc([N+](=O)[O-])cc21	G9a block inconclusive
CCn1c(SCC(=O)Nc2cc(C)on2)nc2c(c1=O)SCC2	none
Cc1ccsc1C(=O)N/N=C/C=C/c1ccccc1[N+](=O)[O-]	G9a block inconclusive
COCCN(C(=O)c1cccc(N2C(=O)CCC2=O)c1)c1nc(-c2ccc([N+](=O)[O-])cc2)cs1	none (no result: Sfp PPTase inh)
COc1c(C)cc(Br)cc1C(=O)NC(=S)Nc1ccc(Cl)c(C(=O)O)c1	PLK1 PBD inh 17µM, G9a block 50µM
CCOc1cc(N2CCOCC2)c(OCC)cc1NC(=O)CSc1ncccn1	PLK1 PBD inh inconclusive, G9a block 40µM
COc1ccccc1NC(=O)c1ccc(S(=O)(=O)N2CCCC(C)C2)cc1 (stereo not given)	none
CCC/C=C(\CCC)C(NS(=O)(=O)c1ccccc1)c1ccc(C(F)(F)F)cc1 (stereo not given)	none (no result: BAZ2B block, HP1b binding inh, PLK1 PBD inh, G9a block, JMJD2A Tudor inh)
CCCCC(O)C(=O)Nc1cc(C(F)(F)F)ccc1Cl (stereo not given)	none (no result: BAZ2B block, Sfp PPTase inh, HP1b binding inh, PLK1 PBD inh, G9a block)
O=S(=O)(Nc1ccc(N2CCCCC2)cc1)c1ccccc1	BAZ2B block 50µM, HP1b binding inh inconclusive, G9a block inconclusive, JMJD2A Tudor inh inconclusive
CC(C)(C)c1cc(Cl)ccc1OCCOCCN1CCCC1	BAZ2B block inconclusive, Sfp PPTase inh inconclusive, G9a block 25µM, JMJD2A Tudor inh 20µM
CCOC(=O)N1CCc2c(sc3c2c(=O)n(-c2ccc(CC)cc2)c(=O)n3Cc2cc(C)ccc2C)C1	none (no result: Sfp PPTase inh, PLK1 PBD inh)
CCc1c(C)sc(NC(=O)c2cc(CC(C)C)on2)c1C#N	PLK1 PBD inh 15µM, G9a block inconclusive
Cn1cnnc1SCC(=O)N1CCN(C(=O)c2ccco2)CC1	G9a block 35µM
CCOC(=O)c1sc(NC(=O)/C=C/c2ccc(F)cc2)nc1C	HP1b binding inh inconclusive, PLK1 PBD inh 21µM (no result: G9a block)
NS(=O)(=O)c1cc2c(cc1C(F)(F)F)N[C@H](Cc1ccccc1)NS2(=O)=O	none (no result: BAZ2B block, HP1b binding inh, PLK1 PBD inh, JMJD2A Tudor inh)
CCOC(=O)CNC1CC(=O)N(c2cccc(Cl)c2)C1=O (stereo not given)	G9a block 10µM, JMJD2A Tudor inh inconclusive
O=C(CCN1C(=O)/C(=C/c2ccco2)SC1=S)Nc1ccc(O)cc1C(=O)O	BAZ2B block 50µM, HP1b binding inh 18µM, G9a block 28µM, JMJD2A Tudor inh 28µM
O=C1c2c(O)cccc2Cc2cccc(O)c21	BAZ2B block inconclusive, G9a block 2.51µM!
O=C1NC(Cc2ccc(O)cc2)c2nc3cc(Cl)ccc3c(=O)n2-c2cc(Cl)ccc21 (stereo not given)	none (no result: BAZ2B block, Sfp PPTase inh, G9a block)
CCN(CC)S(=O)(=O)c1ccc(NC2c3ccccc3C(=O)N2Cc2ccco2)cc1 (stereo not given)	G9a block inconclusive
COc1ccc(C(=O)Nn2c(CCC(=O)O)ccc2-c2ccc(C)cc2)cc1OC	PLK1 PBD inh 21µM, JMJD2A Tudor inh 50µM
CCN1CCS/C1=C\C=C\C1=[N+](CC)CCS1	G9a block 3.16µM
O=C(COC(=O)c1cc(-c2ccco2)nc2ccccc12)NCc1ccccc1	Sfp PPTase inh 40µM, G9a block 45µM
CCC1(C)CC(C#N)(C#N)C(=O)NC1=O (stereo not given)	none (no result: BAZ2B block, Sfp PPTase inh, HP1b binding inh, G9a block, JMJD2A Tudor inh)
Cc1ccc(C#N)c(SCc2ccccc2[N+](=O)[O-])n1	G9a block inconclusive
CCOc1ccc(NC2CCCCC2NS(=O)(=O)c2ccccc2)cc1 (stereo not given)	BAZ2B block 45µM, HP1b binding inh inconclusive, G9a block inconclusive, JMJD2A Tudor inh 56µM
O=C(c1ccccc1)N1N=C(c2cccs2)CC1c1ccccc1O (stereo not given)	BAZ2B block inconclusive, Sfp PPTase inh inconclusive
Cc1nc2sc(C(c3ccccc3)N3CCC(O)CC3)c(O)n2n1 (stereo not given)	none
CC(=O)N1CCc2[nH]c3ccc(C)cc3c2C1	BAZ2B block 56µM, PLK1 PBD inh inconclusive
O=C(NCCCN1CCCC1=O)C1CCN(S(=O)(=O)c2ccc(Cl)cc2)CC1	none (no result: Sfp PPTase inh)
O=C1CCCC2CCCCN12 (stereo not given)	none (no result: BAZ2B block, HP1b binding inh, PLK1 PBD inh, JMJD2A Tudor inh)
